Inconclusive results are not listed. Activity calls are given as the source filed them. The calls were made as follows: active = hit-call score of the fitted dose curve at least 0.9, where 1 is the maximum; inconclusive = response in the unintended direction; inactive = score below 0.9.

Sequence of Tyrosine-protein kinase ABL1 (Homo sapiens) (P00519 whole entry, looked up): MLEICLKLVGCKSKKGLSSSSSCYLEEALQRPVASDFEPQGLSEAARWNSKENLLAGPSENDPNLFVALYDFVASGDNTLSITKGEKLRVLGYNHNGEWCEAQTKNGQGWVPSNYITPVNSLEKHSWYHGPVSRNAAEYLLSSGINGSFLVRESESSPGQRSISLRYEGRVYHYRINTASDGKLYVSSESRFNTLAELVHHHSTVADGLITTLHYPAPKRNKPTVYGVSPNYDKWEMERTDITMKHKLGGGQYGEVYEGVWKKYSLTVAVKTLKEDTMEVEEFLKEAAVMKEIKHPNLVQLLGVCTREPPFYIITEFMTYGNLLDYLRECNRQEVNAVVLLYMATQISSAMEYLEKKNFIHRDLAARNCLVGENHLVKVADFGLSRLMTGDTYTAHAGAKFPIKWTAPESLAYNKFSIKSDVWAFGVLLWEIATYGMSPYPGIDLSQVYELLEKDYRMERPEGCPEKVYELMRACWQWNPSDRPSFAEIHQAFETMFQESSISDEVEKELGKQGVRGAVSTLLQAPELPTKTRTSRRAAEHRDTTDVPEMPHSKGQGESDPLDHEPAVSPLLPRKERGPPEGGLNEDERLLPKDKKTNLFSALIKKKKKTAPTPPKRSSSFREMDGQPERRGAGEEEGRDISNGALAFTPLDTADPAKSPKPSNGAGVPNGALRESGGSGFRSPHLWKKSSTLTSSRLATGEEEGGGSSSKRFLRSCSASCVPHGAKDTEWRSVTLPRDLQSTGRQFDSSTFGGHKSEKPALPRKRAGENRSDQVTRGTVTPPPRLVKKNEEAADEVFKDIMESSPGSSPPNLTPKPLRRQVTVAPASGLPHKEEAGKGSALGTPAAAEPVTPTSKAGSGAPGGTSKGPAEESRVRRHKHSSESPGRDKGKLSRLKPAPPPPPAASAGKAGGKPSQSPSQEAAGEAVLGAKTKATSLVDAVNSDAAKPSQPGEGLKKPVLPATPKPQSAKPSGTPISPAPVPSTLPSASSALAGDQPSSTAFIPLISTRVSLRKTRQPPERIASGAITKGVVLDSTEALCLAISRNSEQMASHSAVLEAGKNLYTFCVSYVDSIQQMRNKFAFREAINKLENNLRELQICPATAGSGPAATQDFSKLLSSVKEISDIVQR

The experiment concerns the target Tyrosine-protein kinase ABL1 (Homo sapiens) (UniProt P00519). The experiment in a line: NVS_ENZ_hAbl: NovaScreen (NVS) Enzymatic Assay for human ABL proto-oncogene 1, non-receptor tyrosine kinase. The procedure: NVS_ENZ_hAbl is a biochemical, single-readout assay that uses extracted gene-proteins in a cell-free assay. Measurements were taken 1 hour after chemical dosing in a 96-well plate.NVS_ENZ_hAbl is one of one assay component(s) measured or calculated from the NVS_ENZ_hAbl assay. It is designed to make measurements of enzyme activity, a form of enzyme reporter, as detected with fluorescence intensity signals by Fluorescence and electrophoretic mobility shift technology.Data from the assay component NVS_ENZ_hAbl was analyzed into 1 assay endpoint. This assay endpoint, NVS_ENZ_hAbl, was analyzed in the positive analysis fitting direction relative to DMSO as the negative control and baseline of activity. Using a type of enzyme reporter, loss-of-signal activity can be used to understand changes in the enzymatic activity as they relate to the gene ABL1. Furthermore, this assay endpoint can be referred to as a primary readout, because this assay has produced multiple assay endpoints where this one serves a enzymatic activity function. To generalize the intended target to other relatable targets, this assay endpoint is annotated to the kinase intended target family, where the subfamily is non-receptor tyrosine kinase.
Binding assays used specific radioligands (tritiated, iodinated) with non-radioactive competitive displacement ligands in agonist or antagonist protocols (as indicated) and various reference compounds and inhibitors to titrate specific binding to receptors and transporters. Most enzyme assays (CYPs, kinases, phosphatases, proteases, HDACs) used recombinant protein and specific substrates (fluorescence mostly, some colorimetric and radioactive) and inhibitors, followed by a biochemical separation of substrate and product. All assays for the biochemical HTS were initially run in duplicate at a single concentration (10 uM for CYP450 assays and 25 uM for all others). Assay-chemical combinations meeting a pre-defined threshold (e.g., 30% inhibition and other criteria defined below) were then run in singleton concentration-response format with maximum concentration of 20 uM for CYPs and 50 uM for all others. Each assay was run with positive and negative controls, and concurrent controls on every plate. The follow-up (secondary) screen tested active chemical-pairs in concentration series, as well as a few additional assays not tested in the primary screen, some selected negative inactives, and several cases re-run in the concentration series for confirmatory purposes.
`O=C(O)C(F)(F)C(F)(F)C(F)(F)C(F)(F)C(F)(F)C(F)(F)C(F)(F)F`: the outcome was inactive.
`CCCC(=NOCC)C1=C(O)CC(CC(C)SCC)CC1=O` (stereo not drawn): the call was inactive.
Consider `O=C(Nc1ccccc1)Nc1cnns1`, for which the compound was called inactive.
For `CCNc1nc(Cl)nc(NCC)n1`, the compound was called inactive.
Regarding `N#Cc1c(Cl)c(Cl)c(Cl)c(C#N)c1Cl`, the compound was classed as inactive.
With `O=C(Nc1ccccc1)Nc1ccnc(Cl)c1` the entry was “inactive”; with `O=S(=O)(O)C(F)(F)C(F)(F)C(F)(F)C(F)(F)C(F)(F)C(F)(F)C(F)(F)C(F)(F)F`, “inactive”.
As for `CCCCNC(=O)n1c(NC(=O)OC)nc2ccccc21`, the compound was called inactive.

For the origin of these results see PubChem BioAssay AID2283125 (EPA ToxCast).
